# From paper PMC7862700, “An all-to-all approach to the identification of sequence-specific readers for epigenetic DNA modifications on cytosine”
# Assays:
# Assay in all cases: DAPPL (digital affinity profiling via proximity ligation, sequencing); 10 mM Tris-HCl pH 7.5, 50 mM NaCl, 1 mM DTT, 4% glycerol, room temperature, 30 min; GST-TFs on glutathione beads, 16-mer random dsDNA library, 0.1% formaldehyde crosslink after washing; high values mean tight binding
# FLI1 = target: T1, FLI1 (Homo sapiens, UniProt Q01543 1-452); conditions: protein: recombinant; tags: N-terminal GST; dsDNA, one strand shown
# T1 sequence: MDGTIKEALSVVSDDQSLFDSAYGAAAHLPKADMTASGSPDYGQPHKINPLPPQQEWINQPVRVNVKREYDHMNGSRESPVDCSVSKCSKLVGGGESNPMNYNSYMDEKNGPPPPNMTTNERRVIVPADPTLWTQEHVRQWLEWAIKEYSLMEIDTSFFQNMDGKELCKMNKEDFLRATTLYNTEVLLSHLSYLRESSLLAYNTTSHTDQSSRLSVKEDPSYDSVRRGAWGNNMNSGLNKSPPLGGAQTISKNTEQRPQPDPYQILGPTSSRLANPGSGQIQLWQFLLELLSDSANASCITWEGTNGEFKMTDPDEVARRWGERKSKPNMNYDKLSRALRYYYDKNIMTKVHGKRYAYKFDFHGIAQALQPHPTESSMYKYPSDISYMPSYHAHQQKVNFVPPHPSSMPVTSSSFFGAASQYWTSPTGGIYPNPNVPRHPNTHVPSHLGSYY
# In short: (§1)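 A tag-only sample was pooled with DNA-barcoded human transcription factors that had been expressed in yeast as GST fusions and captured on glutathione beads. The pools were incubated for 30 min at room temperature with 200 nmole of a random double-stranded 16-mer DNA library in Tris/NaCl/DTT/glycerol buffer, then washed, crosslinked with 0.1% formaldehyde, proximity-ligated (BsaI/T4 ligase, 1 h, 37 °C), PCR-amplified and sequenced on an Illumina NextSeq500. Binding signal is each hexamer's read frequency for a factor divided by its frequency for the tag-only sample.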
# ELK1 = target: T2, ELK1 (Homo sapiens, UniProt P19419 1-428); conditions: protein: recombinant; tags: N-terminal GST; dsDNA, one strand shown
# T2 sequence: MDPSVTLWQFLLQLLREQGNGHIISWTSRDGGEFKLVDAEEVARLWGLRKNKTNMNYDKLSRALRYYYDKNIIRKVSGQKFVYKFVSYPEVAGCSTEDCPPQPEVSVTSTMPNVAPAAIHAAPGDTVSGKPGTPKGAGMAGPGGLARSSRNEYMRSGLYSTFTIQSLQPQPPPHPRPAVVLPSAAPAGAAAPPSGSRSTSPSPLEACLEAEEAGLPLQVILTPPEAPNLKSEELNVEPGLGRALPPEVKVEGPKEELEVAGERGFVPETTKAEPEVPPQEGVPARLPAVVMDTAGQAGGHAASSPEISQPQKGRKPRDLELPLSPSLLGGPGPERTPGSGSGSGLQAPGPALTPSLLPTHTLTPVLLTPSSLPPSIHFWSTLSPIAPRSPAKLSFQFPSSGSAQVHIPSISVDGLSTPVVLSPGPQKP
# In short: as §1
# GABPA = target: T3, GABPA (Homo sapiens, UniProt Q06546 1-454); conditions: protein: recombinant; tags: N-terminal GST; dsDNA, one strand shown
# T3 sequence: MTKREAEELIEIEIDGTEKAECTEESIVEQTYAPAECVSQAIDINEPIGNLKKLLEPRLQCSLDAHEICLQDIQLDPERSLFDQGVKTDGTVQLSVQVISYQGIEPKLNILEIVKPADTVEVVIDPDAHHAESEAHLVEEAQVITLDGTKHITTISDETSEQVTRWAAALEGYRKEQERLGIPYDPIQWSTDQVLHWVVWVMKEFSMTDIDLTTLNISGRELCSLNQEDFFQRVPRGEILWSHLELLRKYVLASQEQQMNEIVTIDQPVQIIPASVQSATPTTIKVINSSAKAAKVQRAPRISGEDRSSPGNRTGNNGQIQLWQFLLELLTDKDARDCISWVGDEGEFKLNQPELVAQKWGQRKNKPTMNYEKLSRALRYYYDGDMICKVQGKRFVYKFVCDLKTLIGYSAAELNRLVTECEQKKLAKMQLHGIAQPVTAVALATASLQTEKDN
# In short: as §1
# ERG = target: T4, ERG (Homo sapiens, UniProt P11308 1-479); conditions: protein: recombinant; tags: N-terminal GST; dsDNA, one strand shown
# T4 sequence: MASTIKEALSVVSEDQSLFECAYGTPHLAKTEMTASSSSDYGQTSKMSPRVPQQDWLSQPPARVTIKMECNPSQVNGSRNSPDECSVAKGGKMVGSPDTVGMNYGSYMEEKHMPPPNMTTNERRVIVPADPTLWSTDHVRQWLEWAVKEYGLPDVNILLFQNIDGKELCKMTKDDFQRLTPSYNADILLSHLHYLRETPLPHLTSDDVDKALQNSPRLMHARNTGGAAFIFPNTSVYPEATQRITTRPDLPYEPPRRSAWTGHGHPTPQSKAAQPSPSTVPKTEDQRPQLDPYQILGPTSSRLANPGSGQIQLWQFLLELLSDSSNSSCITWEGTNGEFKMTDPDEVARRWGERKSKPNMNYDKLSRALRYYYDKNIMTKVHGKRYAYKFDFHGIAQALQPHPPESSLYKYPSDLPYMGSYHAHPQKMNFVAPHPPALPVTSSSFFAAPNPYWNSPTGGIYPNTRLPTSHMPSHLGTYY
# In short: as §1
# ELF1 = ELF1 (Homo sapiens, UniProt P32519 1-619); conditions: protein: recombinant; tags: N-terminal GST; dsDNA, one strand shown
# Sequence of ELF1 (P32519 whole entry): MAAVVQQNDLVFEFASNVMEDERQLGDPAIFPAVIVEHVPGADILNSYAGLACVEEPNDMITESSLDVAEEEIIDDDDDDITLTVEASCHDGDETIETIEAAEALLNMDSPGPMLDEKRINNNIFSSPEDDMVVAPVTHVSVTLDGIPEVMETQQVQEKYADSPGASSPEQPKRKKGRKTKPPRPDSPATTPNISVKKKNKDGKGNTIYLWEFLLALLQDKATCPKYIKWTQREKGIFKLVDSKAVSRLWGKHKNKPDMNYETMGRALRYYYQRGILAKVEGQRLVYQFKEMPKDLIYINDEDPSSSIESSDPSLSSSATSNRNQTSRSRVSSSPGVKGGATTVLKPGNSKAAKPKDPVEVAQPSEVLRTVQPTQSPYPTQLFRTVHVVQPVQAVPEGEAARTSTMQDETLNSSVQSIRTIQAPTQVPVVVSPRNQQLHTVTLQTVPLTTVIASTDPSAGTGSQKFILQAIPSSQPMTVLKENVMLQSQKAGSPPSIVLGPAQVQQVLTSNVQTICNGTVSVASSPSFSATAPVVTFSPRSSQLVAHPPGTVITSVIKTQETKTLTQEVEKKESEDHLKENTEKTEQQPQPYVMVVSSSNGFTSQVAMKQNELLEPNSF
# In short: as §1
# EHF = target: T5, EHF (Homo sapiens, UniProt Q9NZC4 1-300); conditions: protein: recombinant; tags: N-terminal GST; dsDNA, one strand shown
# T5 sequence: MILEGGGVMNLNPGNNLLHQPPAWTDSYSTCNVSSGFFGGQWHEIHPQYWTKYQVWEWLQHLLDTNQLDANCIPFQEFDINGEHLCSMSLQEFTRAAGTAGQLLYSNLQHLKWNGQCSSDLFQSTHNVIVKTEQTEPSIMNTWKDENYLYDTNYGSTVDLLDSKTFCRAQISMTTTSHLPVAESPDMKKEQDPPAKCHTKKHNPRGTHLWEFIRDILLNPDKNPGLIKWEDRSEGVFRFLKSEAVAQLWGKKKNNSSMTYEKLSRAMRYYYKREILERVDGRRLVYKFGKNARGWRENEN
# In short: as §1
# SPI1 = SPI1 (Homo sapiens, UniProt P17947 1-270); conditions: protein: recombinant; tags: N-terminal GST; dsDNA, one strand shown
# In short: as §1
# ELK3 = target: T6, ELK3 (Homo sapiens, UniProt P41970 1-407); conditions: protein: recombinant; tags: N-terminal GST; dsDNA, one strand shown
# T6 sequence: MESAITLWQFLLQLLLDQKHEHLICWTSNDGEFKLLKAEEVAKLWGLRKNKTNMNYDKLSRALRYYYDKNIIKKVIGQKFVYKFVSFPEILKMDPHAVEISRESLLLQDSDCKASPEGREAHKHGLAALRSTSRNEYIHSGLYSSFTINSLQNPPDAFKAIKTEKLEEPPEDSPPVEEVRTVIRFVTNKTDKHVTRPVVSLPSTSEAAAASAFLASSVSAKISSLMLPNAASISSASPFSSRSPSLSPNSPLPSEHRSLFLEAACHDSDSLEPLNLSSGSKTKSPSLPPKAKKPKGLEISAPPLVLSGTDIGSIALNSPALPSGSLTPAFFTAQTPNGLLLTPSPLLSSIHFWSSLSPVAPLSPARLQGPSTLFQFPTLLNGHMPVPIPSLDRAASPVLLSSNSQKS
# In short: as §1
# FEV = target: T7, FEV (Homo sapiens, UniProt Q99581 1-238); conditions: protein: recombinant; tags: N-terminal GST; dsDNA, one strand shown
# T7 sequence: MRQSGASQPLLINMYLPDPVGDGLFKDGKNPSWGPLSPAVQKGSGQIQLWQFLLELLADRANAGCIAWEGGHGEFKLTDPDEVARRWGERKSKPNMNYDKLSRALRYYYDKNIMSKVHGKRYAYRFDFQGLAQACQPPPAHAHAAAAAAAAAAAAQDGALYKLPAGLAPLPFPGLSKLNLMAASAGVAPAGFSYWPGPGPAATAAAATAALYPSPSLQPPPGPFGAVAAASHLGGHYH
# In short: as §1
# ETV5 = ETV5 (Homo sapiens, UniProt P41161 1-510); conditions: protein: recombinant; tags: N-terminal GST; dsDNA, one strand shown
# Sequence of ETV5 (P41161 whole entry): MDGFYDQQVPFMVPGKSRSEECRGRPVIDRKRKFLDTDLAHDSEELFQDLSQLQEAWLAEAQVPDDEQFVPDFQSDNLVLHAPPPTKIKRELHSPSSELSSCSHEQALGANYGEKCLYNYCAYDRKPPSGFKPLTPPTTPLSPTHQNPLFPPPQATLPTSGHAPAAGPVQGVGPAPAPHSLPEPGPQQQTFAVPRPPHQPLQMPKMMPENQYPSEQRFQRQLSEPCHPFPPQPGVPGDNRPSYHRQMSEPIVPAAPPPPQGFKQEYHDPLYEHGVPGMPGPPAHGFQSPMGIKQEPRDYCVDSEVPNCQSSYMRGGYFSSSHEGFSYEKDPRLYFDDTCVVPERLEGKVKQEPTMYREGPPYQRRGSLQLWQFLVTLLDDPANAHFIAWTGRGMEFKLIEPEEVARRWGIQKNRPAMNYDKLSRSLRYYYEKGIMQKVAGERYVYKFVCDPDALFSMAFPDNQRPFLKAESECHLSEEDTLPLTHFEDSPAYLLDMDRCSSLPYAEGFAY
# In short: as §1
# HSF1 = HSF1 (Homo sapiens, UniProt Q00613 1-529); conditions: protein: recombinant; tags: N-terminal GST; chain copies: 3; dsDNA, one strand shown
# Sequence of HSF1 (Q00613 whole entry): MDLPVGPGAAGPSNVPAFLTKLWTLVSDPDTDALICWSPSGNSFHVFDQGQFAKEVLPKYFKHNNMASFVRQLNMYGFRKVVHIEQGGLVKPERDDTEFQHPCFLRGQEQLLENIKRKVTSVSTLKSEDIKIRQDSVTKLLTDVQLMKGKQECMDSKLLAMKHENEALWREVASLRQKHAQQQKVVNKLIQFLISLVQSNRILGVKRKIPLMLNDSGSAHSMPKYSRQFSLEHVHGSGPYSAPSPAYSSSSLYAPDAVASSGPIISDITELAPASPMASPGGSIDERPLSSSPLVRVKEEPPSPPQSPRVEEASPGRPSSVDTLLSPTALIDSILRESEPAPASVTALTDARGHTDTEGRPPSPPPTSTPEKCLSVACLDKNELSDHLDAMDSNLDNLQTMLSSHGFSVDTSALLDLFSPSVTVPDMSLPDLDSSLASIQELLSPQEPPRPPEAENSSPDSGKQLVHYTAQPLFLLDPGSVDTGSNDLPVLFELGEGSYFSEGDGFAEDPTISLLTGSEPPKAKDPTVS
# In short: as §1
# SPIC = target: T8, SPIC (Homo sapiens, UniProt Q8N5J4 1-248); conditions: protein: recombinant; tags: N-terminal GST; dsDNA, one strand shown
# T8 sequence: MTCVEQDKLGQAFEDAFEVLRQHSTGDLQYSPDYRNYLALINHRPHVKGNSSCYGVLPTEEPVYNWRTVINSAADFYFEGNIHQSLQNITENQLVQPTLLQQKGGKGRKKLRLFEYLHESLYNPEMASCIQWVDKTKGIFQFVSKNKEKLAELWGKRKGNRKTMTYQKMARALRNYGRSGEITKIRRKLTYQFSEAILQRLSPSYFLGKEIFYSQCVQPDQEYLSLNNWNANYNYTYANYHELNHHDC
# In short: as §1
# ELF4 = ELF4 (Homo sapiens, UniProt Q99607 1-663); conditions: protein: recombinant; tags: N-terminal GST; dsDNA, one strand shown
# Sequence of ELF4 (Q99607 whole entry): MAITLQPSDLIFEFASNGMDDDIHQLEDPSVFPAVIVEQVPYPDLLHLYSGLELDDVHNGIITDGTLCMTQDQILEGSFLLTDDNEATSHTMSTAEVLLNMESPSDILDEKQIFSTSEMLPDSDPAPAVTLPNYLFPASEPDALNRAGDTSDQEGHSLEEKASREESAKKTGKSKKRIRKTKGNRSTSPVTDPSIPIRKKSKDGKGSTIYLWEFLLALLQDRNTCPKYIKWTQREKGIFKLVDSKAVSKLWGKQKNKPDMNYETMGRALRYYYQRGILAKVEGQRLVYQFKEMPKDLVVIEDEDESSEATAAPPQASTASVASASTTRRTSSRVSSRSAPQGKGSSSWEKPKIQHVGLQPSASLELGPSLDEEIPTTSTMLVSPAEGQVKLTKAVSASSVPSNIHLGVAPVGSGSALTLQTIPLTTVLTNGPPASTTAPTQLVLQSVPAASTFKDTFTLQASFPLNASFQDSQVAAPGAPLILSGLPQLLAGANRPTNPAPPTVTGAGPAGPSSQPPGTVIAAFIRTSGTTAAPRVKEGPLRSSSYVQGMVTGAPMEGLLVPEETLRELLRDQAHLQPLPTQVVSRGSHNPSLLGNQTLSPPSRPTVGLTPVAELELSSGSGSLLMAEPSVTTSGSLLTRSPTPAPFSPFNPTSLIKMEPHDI
# In short: as §1
# ELK4 = target: T9, ELK4 (Homo sapiens, UniProt P28324-2 1-405); conditions: protein: recombinant; tags: N-terminal GST; dsDNA, one strand shown
# T9 sequence: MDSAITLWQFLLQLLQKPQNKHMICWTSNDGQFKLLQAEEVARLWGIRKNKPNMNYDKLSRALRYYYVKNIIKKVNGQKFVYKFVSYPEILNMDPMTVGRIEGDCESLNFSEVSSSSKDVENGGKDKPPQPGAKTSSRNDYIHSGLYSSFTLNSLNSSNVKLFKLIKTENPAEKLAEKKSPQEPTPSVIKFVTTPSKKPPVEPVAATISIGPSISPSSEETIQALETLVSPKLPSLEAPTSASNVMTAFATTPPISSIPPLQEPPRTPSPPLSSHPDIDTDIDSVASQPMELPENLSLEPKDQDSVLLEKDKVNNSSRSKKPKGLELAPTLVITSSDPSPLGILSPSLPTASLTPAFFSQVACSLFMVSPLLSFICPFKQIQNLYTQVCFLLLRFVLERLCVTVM
# In short: as §1
# ETV2 = target: T10, ETV2 (Homo sapiens, UniProt O00321 1-342); conditions: protein: recombinant; tags: N-terminal GST; dsDNA, one strand shown
# T10 sequence: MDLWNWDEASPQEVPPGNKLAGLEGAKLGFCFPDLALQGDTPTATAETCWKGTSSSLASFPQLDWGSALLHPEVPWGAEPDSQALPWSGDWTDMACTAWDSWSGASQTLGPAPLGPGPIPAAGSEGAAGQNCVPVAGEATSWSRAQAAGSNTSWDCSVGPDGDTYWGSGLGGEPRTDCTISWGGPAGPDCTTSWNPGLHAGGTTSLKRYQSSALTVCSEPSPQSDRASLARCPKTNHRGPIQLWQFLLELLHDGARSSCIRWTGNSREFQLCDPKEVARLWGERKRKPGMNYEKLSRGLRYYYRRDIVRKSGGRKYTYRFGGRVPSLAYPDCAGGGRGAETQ
# In short: as §1
# ELF3 = target: T11, ELF3 (Homo sapiens, UniProt P78545 1-371); conditions: protein: recombinant; tags: N-terminal GST; dsDNA, one strand shown
# T11 sequence: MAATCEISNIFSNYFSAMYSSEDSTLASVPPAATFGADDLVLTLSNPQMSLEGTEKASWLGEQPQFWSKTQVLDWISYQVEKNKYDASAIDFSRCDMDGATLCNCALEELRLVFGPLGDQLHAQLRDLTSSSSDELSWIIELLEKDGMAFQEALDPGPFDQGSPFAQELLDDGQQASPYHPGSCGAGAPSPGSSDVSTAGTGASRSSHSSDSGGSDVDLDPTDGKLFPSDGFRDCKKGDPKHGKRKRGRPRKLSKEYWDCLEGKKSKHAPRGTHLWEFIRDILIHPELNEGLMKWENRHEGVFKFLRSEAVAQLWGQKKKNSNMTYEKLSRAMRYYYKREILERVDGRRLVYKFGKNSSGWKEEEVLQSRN
# In short: as §1
# CRX = CRX (Homo sapiens, UniProt O43186 1-299); conditions: protein: recombinant; tags: N-terminal GST; dsDNA, one strand shown
# Sequence of CRX (O43186 whole entry): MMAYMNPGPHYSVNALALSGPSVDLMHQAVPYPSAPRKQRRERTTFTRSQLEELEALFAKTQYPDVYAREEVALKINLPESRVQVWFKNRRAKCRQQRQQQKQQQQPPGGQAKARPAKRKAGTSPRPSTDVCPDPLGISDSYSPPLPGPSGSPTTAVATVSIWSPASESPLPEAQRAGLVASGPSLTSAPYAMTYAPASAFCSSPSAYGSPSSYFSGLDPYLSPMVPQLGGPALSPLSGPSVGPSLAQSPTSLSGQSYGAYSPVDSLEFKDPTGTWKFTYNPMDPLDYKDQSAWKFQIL
# In short: as §1
# ETV1 = ETV1 (Homo sapiens, UniProt P50549 1-477); conditions: protein: recombinant; tags: N-terminal GST; dsDNA, one strand shown
# Sequence of ETV1 (P50549 whole entry): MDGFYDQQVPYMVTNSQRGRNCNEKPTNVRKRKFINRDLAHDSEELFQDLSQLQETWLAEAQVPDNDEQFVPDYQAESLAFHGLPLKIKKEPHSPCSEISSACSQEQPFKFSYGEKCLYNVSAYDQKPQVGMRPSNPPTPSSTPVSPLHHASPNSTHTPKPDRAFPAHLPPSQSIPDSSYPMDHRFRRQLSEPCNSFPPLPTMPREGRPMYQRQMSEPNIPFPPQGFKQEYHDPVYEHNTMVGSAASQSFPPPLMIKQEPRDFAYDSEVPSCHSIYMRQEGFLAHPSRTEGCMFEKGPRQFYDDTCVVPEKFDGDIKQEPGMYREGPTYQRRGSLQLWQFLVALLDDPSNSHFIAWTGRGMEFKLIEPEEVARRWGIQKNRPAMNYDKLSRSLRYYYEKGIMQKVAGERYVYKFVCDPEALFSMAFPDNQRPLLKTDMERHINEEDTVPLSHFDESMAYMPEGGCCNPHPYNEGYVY
# In short: as §1
sequence,measurement,setting,value
TTACGT,binding signal,FLI1,"1.19 fold enrichment (6-mer frequency, TF over GST control)"
same,binding signal,ELK1,"1.09 fold enrichment (6-mer frequency, TF over GST control)"
same,binding signal,GABPA,"1.2 fold enrichment (6-mer frequency, TF over GST control)"
same,binding signal,ERG,"1.07 fold enrichment (6-mer frequency, TF over GST control)"
same,binding signal,ELF1,"1.07 fold enrichment (6-mer frequency, TF over GST control)"
same,binding signal,EHF,"1.1 fold enrichment (6-mer frequency, TF over GST control)"
same,binding signal,SPI1,"1.09 fold enrichment (6-mer frequency, TF over GST control)"
same,binding signal,ELK3,"1.05 fold enrichment (6-mer frequency, TF over GST control)"
same,binding signal,FEV,"1.04 fold enrichment (6-mer frequency, TF over GST control)"
same,binding signal,ETV5,"1.19 fold enrichment (6-mer frequency, TF over GST control)"
same,binding signal,HSF1,"1.21 fold enrichment (6-mer frequency, TF over GST control)"
same,binding signal,SPIC,"1.07 fold enrichment (6-mer frequency, TF over GST control)"
same,binding signal,ELF4,"1.11 fold enrichment (6-mer frequency, TF over GST control)"
same,binding signal,ELK4,"1.12 fold enrichment (6-mer frequency, TF over GST control)"
same,binding signal,ETV2,"1.2 fold enrichment (6-mer frequency, TF over GST control)"
same,binding signal,ELF3,"1.14 fold enrichment (6-mer frequency, TF over GST control)"
same,binding signal,CRX,"1.74 fold enrichment (6-mer frequency, TF over GST control)"
same,binding signal,ETV1,"1.06 fold enrichment (6-mer frequency, TF over GST control)"
